Records with an inconclusive call do not appear. The source made the active and inactive calls. Unless noted, calls come from the whole dose curve; as a rule, active = well fitted curve in the direction sought with a large enough effect; inconclusive = small, poorly fitted or top-dose-only effect, or another doubt; inactive = no such curve, though single readings can be large; an effect the other way counts as inactive or inconclusive.
Columns and labels:
[1] = Cell Viability - MRC5 (AID 434; calls by dose curve;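 note: potency is the fitted concentration of half-maximal effect; cells exposed to compound for 40 hours at 37 °C; potency reflects cytotoxicity seen as loss of intracellular ATP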); settings: MRC5 lung fibroblast viability, qHTS
In short: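 ATP luminescence read-out (CellTiter-Glo, 20 min RT) after 40 hr, 37 °C compound exposure of 1500 MRC5 cells/well. Data normalized to DMSO (basal) and 100 uM tamoxifen (100% inhibition); AC50 from standard Hill equation.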

[2] = Cell Viability - HUV-EC-C (AID 542); settings: HUV-EC-C endothelial cell viability, qHTS; series mostly up to 92.2 µM;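 note: cells exposed to compound for 40 hours; % is set by controls: 0 for no effect and ±100 for the full control effect; nearly all actives have a fitted effect of over 35% in size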
In short: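 CellTiter-Glo luminescence measured ATP loss in HUV-EC-C cells (1000/well) after 40 hr compound exposure at 37 °C, in complete culture medium. Concentration-response data were Hill-fitted to give AC50.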

[3] = Cellular Toxicity (caspase-3) HepG2 (AID 654); settings: HepG2 caspase-3 activation, luminescence; series mostly up to 92.2 µM;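 note: cells exposed to compound for 16 hours before reading; 0% = DMSO alone and 100% = caspase signal from 100 µM tamoxifen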
In short: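 Caspase 3/7 activation is measured as a luminescence increase (aminoluciferin substrate) after 16 h compound exposure of human hepatocarcinoma HepG2 cells. AC50 values are Hill fits, scaled between DMSO baseline and 100 uM tamoxifen stimulation.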

[4] = Cellular Toxicity (caspase-3) HUV-EC-C (AID 656); settings: HUV-EC-C cells, caspase-3 activation (apoptosis); series mostly up to 92.2 µM
In short: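 Concentration-dependent caspase 3/7 induction was assessed in HUV-EC-C cells exposed for 16 hours. Data scaled between DMSO and tamoxifen (100 uM) controls.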

[5] = Cellular Toxicity (caspase-3) MRC-5 (AID 659); settings: MRC-5 cells, luminescence, normalized: DMSO 0%, 10 µM staurosporine 100%; series mostly up to 91.7 µM
In short: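 MRC-5 fibroblasts, 1500/well; 16 h cpd, 37 °C; Caspase-Glo 3/7, 1 h RT; lumi read. Norm: DMSO = 0%, 10 uM staurosporine = 100%. Hill-fit AC50 from qHTS conc-response.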

[6] = Cellular Toxicity (caspase-3) SK-N-SH (AID 661); settings: SK-N-SH caspase-3 activation, qHTS, DMSO as zero, staurosporine as full; series mostly up to 91.7 µM
In short: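 Caspase 3/7 activation was read by luminogenic substrate cleavage after 16 hour treatment of SK-N-SH cells. Signal was scaled between DMSO and 10 uM staurosporine, and concentration-response data were fitted with the Hill equation for AC50.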

[7] = Cellular Toxicity (caspase-3) Hek293 (AID 664); settings: HEK293 caspase-3 activation, DMSO = 0%, 100 µM tamoxifen = 100%; at 92.2 µM (top of the series);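 note: cells exposed to compound for 16 h at 37 °C before readout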
In short: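 Concentration-response qHTS: caspase 3/7 activation measured by luminescent aminoluciferin substrate cleavage after 16 h compound exposure of Hek 293 cells. AC50 from Hill equation, with DMSO as basal and 100 uM tamoxifen as 100%.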

[8] = Cellular Toxicity (caspase-3) N2a (AID 665); settings: N2a cells, luminescence, normalized: DMSO 0%, 10 µM staurosporine 100%; series mostly up to 92.2 µM;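 note: compound exposure lasted 16 h at 37 °C before readout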
In short: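 Caspase-3/7 activation measured as luminescence from Caspase-Glo reagent (1 h, room temperature) after 16 h compound exposure of mouse N2a cells. AC50 values from Hill-equation concentration-response, scaled between DMSO and 10 uM staurosporine.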

[9] = Cellular Toxicity (caspase-3) NIH 3T3 (AID 666); settings: NIH 3T3 caspase-3 activation, apoptosis/toxicity, 0% DMSO, 100% is 100 µM tamoxifen; series mostly up to 92.2 µM;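 note: 0% = DMSO basal and 100% = 100 µM tamoxifen stimulation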
In short: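 Caspase-Glo 3/7 luminescence reported caspase activation in 1000 NIH 3T3 cells/well after 16 h compound exposure at 37 C. DMSO set basal and 100 uM tamoxifen set 100% stimulation; concentration-response modeled with the Hill equation for AC50.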

[10] = Cellular Toxicity (caspase-3) Renal Proximal Tubule (AID 667); settings: renal proximal tubule cells, primary cells freshly taken from rat; Potency: caspase-3 activation; series mostly up to 91.7 µM;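 note: cells exposed to compound for 16 hours at 37 °C before detection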
In short: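 Caspase-Glo 3/7 read-out, rat primary kidney proximal tubule cells. Compound exposure 16 h, 37 °C; detection after 1 h at RT. Activity scaled to DMSO and 10 uM staurosporine.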

[11] = MultiTox-Fluor Cytotoxicity Assay - LYMP1-001 - Dead Cells (AID 946); settings: LYMP1-001 lymphoblastoid cells, dead-cell protease fluorescence; series mostly up to 92.2 µM;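 note: 0% = DMSO and 100% = tetraoctylammonium bromide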
In short: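 LYMP1-001 lymphoblastoid cells (2500/well) treated 16 h at 37 C. Dead-cell protease cleavage of bis-AAF-R110 read at Ex/Em 485/520. Normalized to DMSO and 15 uM tetraoctylammonium bromide; AC50 from Hill fits.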

[12] = MultiTox-Fluor Cytotoxicity Assay - LYMP1-003 - Dead Cells (AID 961); settings: LYMP1-003 lymphoblastoid cells, dead-cell protease fluorescence; series mostly up to 92.2 µM;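 note: 0% = DMSO and 100% = tetraoctylammonium bromide; nearly all actives have a fitted effect of over 70% in size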
In short: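 LYMP1-003 human lymphoblastoid cells (2500/well) exposed to compound 16 h at 37 C in complete medium; dead-cell protease read with bis-AAF-R110 fluorescence (Ex/Em 485/520) after 60 min at room temperature. Normalized to DMSO and 15 uM tetraoctylammonium bromide; AC50 from Hill fit.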

[13] = MultiTox-Fluor Cytotoxicity Assay - LYMP1-003 - Live Cells (AID 962); settings: LYMP1-003 lymphoblastoid cells, MultiTox-Fluor live-cell protease fluorescence; series mostly up to 92.2 µM;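 note: 0% = DMSO only and full loss = 92 µM tetraoctylammonium bromide; cytotoxic hits lower the live-cell protease signal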
In short: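 Live-cell protease activity (GF-AFC substrate, 405/510 nm, 60 min at room temperature) after 16 h, 37 C compound exposure of human lymphoblastoid LYMP1-003 cells; concentration-response fitted to the Hill equation for AC50.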

[14] = Cell Viability - LYMP1-003 - Assay at 24 hr (AID 963); settings: LYMP1-003 lymphoblastoid cell viability; series mostly up to 92.2 µM;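 note: plate controls were DMSO only for no effect and tetraoctylammonium bromide positive control for full effect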
In short: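 Concentration-response qHTS: ATP loss measured by CellTiter-Glo luminescence after 24 h compound exposure at 37 C. Cells were LYMP1-003 human lymphoblastoid, 2500 per well. AC50 derived via standard Hill equation modeling.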

[15] = Cell Viability - LYMP1-002 - Assay at 24 hr (AID 993); settings: LYMP1-002 lymphoblastoid cells viability; series mostly up to 92.2 µM; note: % is set by controls: 0 for no effect and ±100 for the full control effect
In short: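 qHTS cytotoxicity at 24 h: CellTiter-Glo ATP luminescence in lymphoblastoid line LYMP1-002 incubated with compound at 37 °C. Concentration-response modeled with the Hill equation for AC50; tetraoctylammonium bromide served as positive control.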

[16] = qHTS Assay for Identification of Small Molecule Inducers of Hypoxia Response (AID 2120; active = well fitted curve in the direction sought with a large enough effect in the signal ratio, with a control signal flat, not every such curve was filed as active; the % refers to the signal ratio; note: 0% is about no effect); settings: hypoxia response reporter cells, beta-lactamase ratio readout; series mostly up to 104 µM
In short: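 Reporter induction read as the CCF4 blue/green (460nm/530nm) emission ratio after 2.5 h dye loading at room temperature. ME-180 HRE-beta-lactamase cells received titrated compounds for 17 h at 37 degrees Celsius; AC50 values derived.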

[17] = target: Peroxisome proliferator-activated receptor alpha (Homo sapiens) (UniProt Q07869); test: qHTS assay for small molecule agonists of the peroxisome proliferator-activated receptor alpha (PPARalpha) signaling pathway (AID 651778); settings: PathHunter PPARalpha complementation, chemiluminescence, 6 h; max response: stronger effect = higher value; note: % of control where 0% means no effect
In short: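 Enzyme-fragment complementation assay in which ligand-bound PPARalpha translocates and forms an active enzyme that generates chemiluminescence. Cells were plated overnight, exposed to compound for 6 hr at 37 C, and then given detection reagent for 60 min at room temperature.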

[18] = qHTS assay for small molecule agonists of the antioxidant response element (ARE) signaling pathway measured by Nrf2-dependant transcriptional activity - cell viability counter screen (AID 720653; active = well fitted curve in the direction sought with a large enough effect in the repeat runs; an effect the other way counts as inactive or inconclusive; note: % is set by controls: 0 for no effect and ±100 for the full control effect); settings: ARE-bla HepG2 viability, CellTiter-Glo ATP luminescence, 16 h; max response: stronger effect = lower value
In short: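 ARE-bla HepG2 cells treated with compounds for 16 h at 37C; this counter screen measures viability as intracellular ATP by CellTiter-Glo luminescence after 30 min at room temperature.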

[19] = qHTS assay for cell viability of HEK293 cells (AID 743288); settings: ATP luminescence (CellTiter-Glo), 18 h; max response: stronger effect = lower value; note: % is set by controls: 0 for no effect and ±100 for the full control effect; nearly all actives have a fitted effect of over 50% in size
In short: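 HEK293, 18 h, 37 C, ATP luminescence. Cells at 2,000/well were allowed at least 5 h to settle before dosing; CellTiter-Glo developed 30 min at RT.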

[20] = qHTS assay for cell viability of the p53RE-bla HCT-116 cell line (AID 743292); settings: p53RE-bla HCT-116 viability, ATP luminescence, 16 h; series mostly up to 95 µM; note: % is set by controls: 0 for no effect and ±100 for the full control effect; nearly all actives have a fitted effect of over 55% in size
In short: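 ATP-based luminescence, 16 h compound exposure at 37 C, p53RE-bla HCT-116 cells at 4,000/well.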

Sequence of Peroxisome proliferator-activated receptor alpha (Homo sapiens) (Q07869 whole entry, looked up, the tested form may be a part): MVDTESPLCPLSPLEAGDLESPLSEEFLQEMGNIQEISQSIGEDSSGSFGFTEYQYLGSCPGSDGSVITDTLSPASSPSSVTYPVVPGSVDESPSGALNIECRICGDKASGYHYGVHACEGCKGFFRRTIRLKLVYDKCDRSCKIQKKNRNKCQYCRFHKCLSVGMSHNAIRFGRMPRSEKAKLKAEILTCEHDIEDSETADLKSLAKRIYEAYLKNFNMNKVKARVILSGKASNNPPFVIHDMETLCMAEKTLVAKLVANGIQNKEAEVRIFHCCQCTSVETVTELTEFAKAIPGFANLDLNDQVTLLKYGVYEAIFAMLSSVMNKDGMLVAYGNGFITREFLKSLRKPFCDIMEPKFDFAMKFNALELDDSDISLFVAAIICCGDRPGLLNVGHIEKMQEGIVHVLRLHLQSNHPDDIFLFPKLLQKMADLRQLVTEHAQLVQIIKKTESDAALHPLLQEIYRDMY

O=[N+]([O-])c1cccc(I)c1
inactive: Potency [1] > 92 µM | Potency [2] | Potency [3] | Potency [4] | outcome [5] | outcome [6] | caspase-3 activation [7] -1.61% | outcome [8] | outcome [9] | Potency [10] | Potency [11] | Potency [12] | Potency [13] | Potency [14] | Potency [15] | Potency [16] | max response [17] -0.601% | max response [18] 2.94% | max response [19] -9.2% | Potency [20]

c1ccncc1
inactive: Potency [1] > 92 µM | Potency [2] | Potency [3] | Potency [4] | outcome [5] | outcome [6] | caspase-3 activation [7] -0.0676% | outcome [8] | outcome [9] | Potency [10] | Potency [11] | Potency [12] | Potency [13] | Potency [14] | Potency [15] | Potency [16] | max response [17] -4.5% | max response [18] -7.78% | max response [19] 1.01% | Potency [20]

COc1ccc(C(=O)Nc2ccccc2)cc1[N+](=O)[O-]
inactive: Potency [1] > 92 µM | Potency [2] | Potency [3] | Potency [4] | outcome [5] | outcome [6] | caspase-3 activation [7] -1.89% | outcome [8] | outcome [9] | Potency [10] | Potency [11] | Potency [12] | Potency [13] | Potency [14] | Potency [15] | Potency [16] | max response [17] -0.106% | max response [18] 0.739% | max response [19] -5.07% | Potency [20]

CCCCCCc1ccc(-c2ccc(C#N)cc2)cc1
inactive: Potency [1] > 92 µM | Potency [2] | Potency [3] | Potency [4] | outcome [5] | outcome [6] | caspase-3 activation [7] 0.233% | outcome [8] | outcome [9] | Potency [10] | Potency [11] | Potency [12] | Potency [13] | Potency [14] | Potency [15] | Potency [16] | max response [17] -3.23% | max response [18] -11.9% | max response [19] -6.02% | Potency [20]

CC(C)S
inactive: Potency [1] > 92 µM | Potency [2] | Potency [3] | Potency [4] | outcome [5] | outcome [6] | caspase-3 activation [7] 0.604% | outcome [8] | outcome [9] | Potency [10] | Potency [11] | Potency [12] | Potency [13] | Potency [14] | Potency [15] | Potency [16] | max response [17] -0.0008% | max response [18] 14.7% | max response [19] -8.12% | Potency [20]

C[Si](C)(C)Cl
inactive: Potency [1] > 92 µM | Potency [2] | Potency [3] | Potency [4] | outcome [5] | outcome [6] | caspase-3 activation [7] 1.84% | outcome [8] | outcome [9] | Potency [10] | Potency [11] | Potency [12] | Potency [13] | Potency [14] | Potency [15] | Potency [16] | max response [17] -1.44% | max response [18] -8.15% | max response [19] -4.36% | Potency [20]

Reference: PubChem BioAssay (NCATS)
